Test results: the supplement of paper PMC11732987, “Enantioselective OTUD7B fragment discovery through chemoproteomics screening and high-throughput optimisation” (Communications Chemistry, 2025)

Legend:
Test in all cases: log2 ratio of Biotin-Ahx-Ub-VS probe labelling (fragment/DMSO); higher = less target engagement (more negative = stronger competition), active = hit call of the paper (q ≤ 0.05, log2 ratio ≤ -1)
Details in all cases: compound concentration: 200 uM; treatment time: 3 h
USP19 = biological target: T1, USP19 (UniProt O94966)
T1 sequence (whole entry): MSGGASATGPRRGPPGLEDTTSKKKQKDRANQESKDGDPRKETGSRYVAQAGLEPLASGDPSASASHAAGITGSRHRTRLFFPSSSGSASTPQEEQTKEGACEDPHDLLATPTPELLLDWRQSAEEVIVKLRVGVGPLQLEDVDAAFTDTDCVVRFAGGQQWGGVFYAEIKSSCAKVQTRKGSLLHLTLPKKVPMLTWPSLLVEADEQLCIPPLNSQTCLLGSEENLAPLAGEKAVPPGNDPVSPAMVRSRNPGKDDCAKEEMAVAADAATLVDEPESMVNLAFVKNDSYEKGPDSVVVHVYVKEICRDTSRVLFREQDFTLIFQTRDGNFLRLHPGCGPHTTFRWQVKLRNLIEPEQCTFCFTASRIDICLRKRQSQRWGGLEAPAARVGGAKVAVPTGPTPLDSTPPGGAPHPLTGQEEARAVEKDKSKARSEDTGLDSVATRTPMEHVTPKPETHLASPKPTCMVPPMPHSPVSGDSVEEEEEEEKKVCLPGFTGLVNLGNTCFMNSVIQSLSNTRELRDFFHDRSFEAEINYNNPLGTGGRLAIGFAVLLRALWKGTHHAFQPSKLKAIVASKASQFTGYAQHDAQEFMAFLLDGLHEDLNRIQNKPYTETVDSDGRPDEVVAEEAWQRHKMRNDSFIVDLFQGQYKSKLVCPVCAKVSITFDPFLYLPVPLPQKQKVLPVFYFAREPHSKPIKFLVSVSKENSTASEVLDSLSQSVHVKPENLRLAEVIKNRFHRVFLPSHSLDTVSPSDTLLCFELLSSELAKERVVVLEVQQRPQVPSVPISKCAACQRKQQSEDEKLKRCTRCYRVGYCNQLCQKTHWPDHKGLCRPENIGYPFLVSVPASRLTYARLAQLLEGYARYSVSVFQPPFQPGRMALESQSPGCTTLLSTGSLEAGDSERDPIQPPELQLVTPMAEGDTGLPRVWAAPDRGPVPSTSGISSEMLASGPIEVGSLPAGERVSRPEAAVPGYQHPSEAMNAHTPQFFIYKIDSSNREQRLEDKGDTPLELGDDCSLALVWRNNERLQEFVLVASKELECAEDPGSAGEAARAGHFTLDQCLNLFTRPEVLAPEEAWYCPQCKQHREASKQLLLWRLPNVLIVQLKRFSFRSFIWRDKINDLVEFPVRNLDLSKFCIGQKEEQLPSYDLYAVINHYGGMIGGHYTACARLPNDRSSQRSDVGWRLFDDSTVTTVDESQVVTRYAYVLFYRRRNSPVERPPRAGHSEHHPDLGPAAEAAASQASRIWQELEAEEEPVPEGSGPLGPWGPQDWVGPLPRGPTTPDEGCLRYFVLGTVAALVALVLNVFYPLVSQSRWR
Procedure, shortened: (§1)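 In triplicate, 495 µg of HEK293T lysate per sample was incubated with fragment at 200 µM or vehicle for 3 h. Biotin-Ahx-Ub-VS was then added to 0.5 µM final for 1 h, and labelled DUBs were captured with NeutrAvidin, digested with LysC and trypsin, and measured by diaPASEF LC-MS/MS. Data are average log2 fragment/vehicle ratios by unpaired t-test from global-median-normalised Spectronaut label-free quantities, restricted to proteins with ≥2 unique peptides.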

USP22 = biological target: T2, USP22 (UniProt Q9UPT9)
T2 sequence (whole entry): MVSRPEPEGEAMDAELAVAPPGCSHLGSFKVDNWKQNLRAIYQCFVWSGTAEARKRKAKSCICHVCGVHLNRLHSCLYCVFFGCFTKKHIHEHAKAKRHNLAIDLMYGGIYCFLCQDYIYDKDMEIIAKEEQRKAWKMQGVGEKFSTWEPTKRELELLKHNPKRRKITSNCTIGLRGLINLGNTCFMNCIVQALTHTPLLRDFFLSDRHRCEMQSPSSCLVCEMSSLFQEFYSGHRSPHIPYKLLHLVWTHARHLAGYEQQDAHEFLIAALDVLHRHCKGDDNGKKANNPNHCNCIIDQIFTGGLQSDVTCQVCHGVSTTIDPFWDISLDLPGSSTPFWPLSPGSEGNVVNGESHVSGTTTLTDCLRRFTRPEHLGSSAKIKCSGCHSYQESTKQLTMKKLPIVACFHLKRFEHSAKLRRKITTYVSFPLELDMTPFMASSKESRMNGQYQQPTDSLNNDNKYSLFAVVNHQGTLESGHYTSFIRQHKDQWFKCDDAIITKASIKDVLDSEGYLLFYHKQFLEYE
Procedure, shortened: as §1

USP24 = USP24 (UniProt Q9UPU5)
USP24, sequence (Q9UPU5 whole entry): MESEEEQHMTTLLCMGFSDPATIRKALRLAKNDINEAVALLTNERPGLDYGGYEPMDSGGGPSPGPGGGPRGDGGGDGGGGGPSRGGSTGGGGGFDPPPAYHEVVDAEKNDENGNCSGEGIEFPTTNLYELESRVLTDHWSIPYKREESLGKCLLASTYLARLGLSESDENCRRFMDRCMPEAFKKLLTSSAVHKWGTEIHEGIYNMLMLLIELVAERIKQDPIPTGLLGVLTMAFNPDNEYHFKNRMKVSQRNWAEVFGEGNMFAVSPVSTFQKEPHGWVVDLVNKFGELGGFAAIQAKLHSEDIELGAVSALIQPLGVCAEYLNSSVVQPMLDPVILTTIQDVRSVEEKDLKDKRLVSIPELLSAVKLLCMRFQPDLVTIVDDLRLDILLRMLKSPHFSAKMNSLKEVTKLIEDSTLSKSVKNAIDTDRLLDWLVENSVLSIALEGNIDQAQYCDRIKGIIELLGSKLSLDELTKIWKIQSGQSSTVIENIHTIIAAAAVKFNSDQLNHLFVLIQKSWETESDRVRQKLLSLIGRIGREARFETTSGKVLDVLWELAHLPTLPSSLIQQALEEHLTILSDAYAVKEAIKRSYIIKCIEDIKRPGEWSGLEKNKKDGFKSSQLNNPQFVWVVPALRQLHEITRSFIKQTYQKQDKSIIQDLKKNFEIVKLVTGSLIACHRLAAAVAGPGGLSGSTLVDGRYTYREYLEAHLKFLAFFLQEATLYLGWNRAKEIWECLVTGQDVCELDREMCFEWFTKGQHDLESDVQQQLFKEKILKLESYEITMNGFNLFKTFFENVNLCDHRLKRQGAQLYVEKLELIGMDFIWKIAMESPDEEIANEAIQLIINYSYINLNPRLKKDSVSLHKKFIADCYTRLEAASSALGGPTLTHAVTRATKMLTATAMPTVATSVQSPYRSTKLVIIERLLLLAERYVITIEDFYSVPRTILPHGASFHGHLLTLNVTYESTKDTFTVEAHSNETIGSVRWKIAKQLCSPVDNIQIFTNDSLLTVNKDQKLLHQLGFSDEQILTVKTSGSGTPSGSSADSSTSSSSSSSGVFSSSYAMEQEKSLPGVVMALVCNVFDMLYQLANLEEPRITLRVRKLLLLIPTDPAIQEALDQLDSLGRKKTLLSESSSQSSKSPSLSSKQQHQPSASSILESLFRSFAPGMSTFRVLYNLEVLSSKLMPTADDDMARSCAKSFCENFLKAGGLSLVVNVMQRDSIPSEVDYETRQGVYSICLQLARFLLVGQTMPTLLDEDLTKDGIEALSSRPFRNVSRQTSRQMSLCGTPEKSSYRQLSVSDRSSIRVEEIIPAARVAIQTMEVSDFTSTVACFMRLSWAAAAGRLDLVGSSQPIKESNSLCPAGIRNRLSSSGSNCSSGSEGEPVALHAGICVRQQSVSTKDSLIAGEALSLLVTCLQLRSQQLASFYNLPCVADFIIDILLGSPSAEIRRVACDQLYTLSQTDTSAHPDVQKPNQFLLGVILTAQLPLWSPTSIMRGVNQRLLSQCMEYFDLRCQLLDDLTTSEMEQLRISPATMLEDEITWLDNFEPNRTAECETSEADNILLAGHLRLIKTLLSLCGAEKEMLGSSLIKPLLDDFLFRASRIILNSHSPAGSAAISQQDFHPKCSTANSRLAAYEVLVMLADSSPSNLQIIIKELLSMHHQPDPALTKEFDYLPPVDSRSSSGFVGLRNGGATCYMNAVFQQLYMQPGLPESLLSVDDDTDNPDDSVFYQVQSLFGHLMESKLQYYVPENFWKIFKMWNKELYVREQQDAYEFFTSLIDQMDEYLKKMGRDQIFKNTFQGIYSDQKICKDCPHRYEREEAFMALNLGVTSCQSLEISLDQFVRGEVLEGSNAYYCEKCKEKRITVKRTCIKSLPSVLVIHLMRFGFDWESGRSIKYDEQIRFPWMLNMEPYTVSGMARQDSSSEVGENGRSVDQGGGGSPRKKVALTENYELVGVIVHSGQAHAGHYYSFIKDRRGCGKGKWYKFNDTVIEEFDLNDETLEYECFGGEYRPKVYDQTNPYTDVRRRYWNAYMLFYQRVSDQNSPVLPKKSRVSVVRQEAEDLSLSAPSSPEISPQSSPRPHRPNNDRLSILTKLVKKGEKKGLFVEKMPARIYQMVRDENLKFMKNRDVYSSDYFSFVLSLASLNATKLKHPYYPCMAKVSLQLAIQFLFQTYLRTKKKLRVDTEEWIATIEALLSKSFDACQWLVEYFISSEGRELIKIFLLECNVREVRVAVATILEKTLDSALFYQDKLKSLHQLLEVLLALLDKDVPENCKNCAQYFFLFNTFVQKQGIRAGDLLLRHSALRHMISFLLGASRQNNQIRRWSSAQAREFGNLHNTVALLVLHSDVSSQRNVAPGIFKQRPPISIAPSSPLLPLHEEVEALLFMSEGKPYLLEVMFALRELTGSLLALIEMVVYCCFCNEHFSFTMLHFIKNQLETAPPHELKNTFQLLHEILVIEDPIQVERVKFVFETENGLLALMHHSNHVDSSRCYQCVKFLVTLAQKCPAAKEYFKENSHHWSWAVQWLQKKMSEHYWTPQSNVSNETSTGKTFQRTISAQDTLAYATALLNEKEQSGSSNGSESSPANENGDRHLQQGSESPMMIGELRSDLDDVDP
Procedure, shortened: as §1

USP25 = biological target: T3, USP25 (UniProt Q9UHP3)
T3 sequence (whole entry): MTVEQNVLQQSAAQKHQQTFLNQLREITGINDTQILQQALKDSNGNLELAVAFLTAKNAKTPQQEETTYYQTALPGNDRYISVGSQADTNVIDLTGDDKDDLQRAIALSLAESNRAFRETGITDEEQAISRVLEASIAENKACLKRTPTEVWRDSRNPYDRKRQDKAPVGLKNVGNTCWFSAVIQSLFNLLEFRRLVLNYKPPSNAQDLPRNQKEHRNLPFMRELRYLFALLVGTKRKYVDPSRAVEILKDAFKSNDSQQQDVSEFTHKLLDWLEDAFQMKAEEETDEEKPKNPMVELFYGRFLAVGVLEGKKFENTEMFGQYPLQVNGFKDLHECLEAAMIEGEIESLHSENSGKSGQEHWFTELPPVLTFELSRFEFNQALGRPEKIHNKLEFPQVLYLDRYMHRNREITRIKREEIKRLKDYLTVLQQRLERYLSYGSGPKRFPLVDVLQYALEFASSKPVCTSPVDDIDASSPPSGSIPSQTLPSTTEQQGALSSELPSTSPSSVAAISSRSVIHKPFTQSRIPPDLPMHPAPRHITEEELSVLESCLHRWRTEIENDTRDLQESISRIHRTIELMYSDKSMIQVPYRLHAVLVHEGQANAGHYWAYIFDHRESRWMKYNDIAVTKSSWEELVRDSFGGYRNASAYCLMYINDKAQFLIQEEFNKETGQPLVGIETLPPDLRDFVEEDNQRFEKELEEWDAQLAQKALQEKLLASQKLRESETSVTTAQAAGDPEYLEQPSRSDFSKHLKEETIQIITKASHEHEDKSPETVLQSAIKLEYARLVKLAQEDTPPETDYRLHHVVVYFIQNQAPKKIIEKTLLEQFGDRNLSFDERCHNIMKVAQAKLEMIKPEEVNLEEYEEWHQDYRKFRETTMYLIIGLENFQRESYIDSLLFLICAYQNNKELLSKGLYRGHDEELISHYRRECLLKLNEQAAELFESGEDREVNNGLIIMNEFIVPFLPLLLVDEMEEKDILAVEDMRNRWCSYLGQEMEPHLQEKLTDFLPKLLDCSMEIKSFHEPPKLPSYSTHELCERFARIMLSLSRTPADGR
Procedure, shortened: as §1

USP28 = biological target: T4, USP28 (UniProt Q96RU2)
T4 sequence (whole entry): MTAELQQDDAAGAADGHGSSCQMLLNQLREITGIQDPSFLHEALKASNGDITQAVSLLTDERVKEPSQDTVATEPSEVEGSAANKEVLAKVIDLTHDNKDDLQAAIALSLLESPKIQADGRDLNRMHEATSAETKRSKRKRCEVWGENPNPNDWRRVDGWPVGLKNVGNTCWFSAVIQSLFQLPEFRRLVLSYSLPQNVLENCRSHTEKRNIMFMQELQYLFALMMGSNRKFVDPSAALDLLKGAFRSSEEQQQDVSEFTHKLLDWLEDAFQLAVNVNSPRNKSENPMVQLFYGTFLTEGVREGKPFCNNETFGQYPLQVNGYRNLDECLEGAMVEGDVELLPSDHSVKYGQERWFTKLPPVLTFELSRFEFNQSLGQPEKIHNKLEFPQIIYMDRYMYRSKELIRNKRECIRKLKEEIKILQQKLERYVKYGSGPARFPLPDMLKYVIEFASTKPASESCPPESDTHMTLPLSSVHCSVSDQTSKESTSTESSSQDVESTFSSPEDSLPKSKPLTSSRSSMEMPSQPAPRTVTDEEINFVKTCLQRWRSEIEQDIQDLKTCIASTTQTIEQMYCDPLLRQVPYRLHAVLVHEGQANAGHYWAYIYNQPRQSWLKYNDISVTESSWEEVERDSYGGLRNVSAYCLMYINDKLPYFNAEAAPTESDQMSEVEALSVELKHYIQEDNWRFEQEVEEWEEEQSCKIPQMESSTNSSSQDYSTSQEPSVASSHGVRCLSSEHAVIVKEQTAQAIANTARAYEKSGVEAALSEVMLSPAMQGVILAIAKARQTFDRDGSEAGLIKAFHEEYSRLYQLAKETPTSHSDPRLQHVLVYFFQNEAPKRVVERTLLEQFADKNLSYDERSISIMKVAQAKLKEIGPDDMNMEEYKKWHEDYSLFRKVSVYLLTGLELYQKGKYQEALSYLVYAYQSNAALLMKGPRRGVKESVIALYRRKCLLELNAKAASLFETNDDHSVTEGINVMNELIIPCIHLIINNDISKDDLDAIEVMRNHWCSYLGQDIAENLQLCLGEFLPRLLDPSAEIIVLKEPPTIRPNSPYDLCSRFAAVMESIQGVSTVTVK
Procedure, shortened: as §1

Measured: log2 ratio of Biotin-Ahx-Ub-VS probe labelling

O=C(CCl)N1CCN(C(=O)Nc2ccccc2)CC1
inactive: USP19 -0.276 | USP22 0.14 | USP24 0.00221 | USP25 -0.151 | USP28 -0.246
